Results published in PubChem BioAssay (NCATS).
Results filed as inconclusive are left out. Values without a mark were called inactive. Activity calls are given as the source filed them. Calls come from the whole dose curve; as a rule, active = well fitted inhibition curve with a large enough effect; inconclusive = small, poorly fitted or top-dose-only effect; inactive = flat fitted curve, though single readings scatter.

biological target: Glutathione peroxidase 1 (Homo sapiens) (UniProt P07203); test: Primary qHTS Assay for Inhibitors of Recombinant Selenoprotein Glutathione Peroxidase 1 (GPX1) (AID 1845191); details: recombinant GPX1, GR-coupled NADPH fluorescence, 15 min; series mostly up to 27.7 µM; activity, negative = inhibition: at the top concentration
Method in brief: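 Recombinant GPX1 (10 nM final) was preincubated with compound for 30 min at room temperature, then reacted with 1 mM GSH, 0.5 mM CHP, 0.5 mM NADPH and 100 nM glutathione reductase; NADPH fluorescence (340/450 nm) was read at 0 and 15 min.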
% is set by controls: 0 for no effect and ±100 for the full control effect.
Note: nearly all actives have a fitted effect of over 65% in size.

Chain of Glutathione peroxidase 1 (Homo sapiens) (P07203 whole entry, looked up): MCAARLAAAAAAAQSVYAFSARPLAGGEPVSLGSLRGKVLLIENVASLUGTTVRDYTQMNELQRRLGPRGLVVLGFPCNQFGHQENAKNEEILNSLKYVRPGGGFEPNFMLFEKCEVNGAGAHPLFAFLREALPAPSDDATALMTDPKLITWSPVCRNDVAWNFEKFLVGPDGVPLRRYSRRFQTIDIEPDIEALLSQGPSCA

Row | Structure (SMILES) | outcome | activity, negative = inhibition
1 | CC1CC=C2C1CC1(O)C(=O)CC2(C)C1(C)CO (stereo not drawn) | inactive [at 48.8 µM] | 
2 | COc1c2c(c(C)c3c1C(=O)OC3)OC1(C)CC(O)C34OC(O)(CCC3(C)C1C2)OC4(C)C (stereo not drawn) |  | 3.62%
3 | CC(C)=CC[C@H]1O[C@]2(O)C([C@H]3CCC4[C@@]5(C)CC[C@H](O[C@@H]6O[C@H](CO)[C@H](O)[C@H](O[C@@H]7O[C@H](CO)[C@@H](O)[C@H](O)[C@H]7O)[C@H]6O[C@@H]6O[C@@H](C)[C@H](O)[C@@H](O)[C@H]6O)C(C)(C)C5CC[C@@]4(C)[C@]3(C)[C@H]2O)[C@@]1(C)O (stereo partly drawn) | inactive [at 15.3 µM] | 
4 | O=[N+]([O-])c1cc(Cl)ccc1S(=O)(=O)N1CCN(Cc2ccccc2)CC1 |  | -20.1% [at 48.8 µM]
5 | C=CC(C)(O)CC/C=C(\C)C1CC=C(C)C(=O)O1 (stereo not drawn) |  | 2.81% [at 48.8 µM]
6 | CC1=C2CC(C)(C)CC2C(O)C2=C(C1)C(=O)OC2O (stereo not drawn) | inactive [at 48.8 µM] | 
7 | C=C1CC2C(C)(CCC(=O)O)C(C(C)(C)O)CCC2(C)C2(C(=O)OC)C(=O)C(C)(O)C(=O)C12C (stereo not drawn) |  | -4.33%
8 | COc1ccc(/C=C/C(=O)O[C@@H]2[C@@H](O)[C@@H](O)[C@H](O[C@H]3[C@@H]4C=CO[C@@H](O[C@@H]5O[C@H](CO)[C@@H](O)[C@H](O)[C@H]5O)[C@@H]4[C@@]4(CO)O[C@@H]34)O[C@H]2C)cc1 | inactive [at 15.3 µM] | 
9 | CC(=O)NC1C(OC2CCC3(C)C(CCC4(C)C3CC=C3C5CC(C)(C)CCC5(C(=O)O)C(O)CC34C)C2(C)C)OC(CO)C(O)C1O (stereo not drawn) |  | -5.83% [at 15.3 µM]
10 | C[C@@H]1CC[C@]2(C(=O)O)CC[C@]3(C)C(=CCC4[C@@]5(C)C[C@@H](O)[C@H](O)[C@@](C)(CO)C5CC[C@]43C)C2[C@H]1C (stereo partly drawn) | inactive | 
11 | CC1(C)CC[C@]2(C(=O)O[C@@H]3O[C@H](CO)[C@@H](O)[C@H](O)[C@H]3O)CC[C@]3(C)C(=CCC4[C@@]5(C)CC[C@H](O[C@@H]6O[C@H](C(=O)O)[C@@H](O)[C@H](O)[C@H]6OC6OC(CO)C(O)C(O)C6O)C(C)(C)C5CC[C@]43C)[C@@H]2C1 (stereo partly drawn) |  | -6.19% [at 15.3 µM]
12 | CN(C)C(=O)C(O)C(Cc1ccccc1)NC(=O)c1cc2cc(Cl)ccc2[nH]1 (stereo not drawn) |  | -19.4% [at 48.8 µM]
13 | CC1=CC2=C(C)C(=O)[C@](C)(O)[C@H](O)C2=CO1 | inactive [at 48.8 µM] | 
14 | Nc1nc(COC(=O)c2ccc([N+](=O)[O-])cc2)nc(Nc2ccccc2)n1 |  | -5.59% [at 48.8 µM]
15 | CC(C)C(O)(CO)CCO[C@@H]1O[C@H](CO[C@H]2OC[C@](O)(CO)[C@H]2O)[C@@H](O)[C@H](O)[C@H]1O (stereo partly drawn) |  | -6.47%
16 | CC1OC(O[C@@H]2[C@@H](O)[C@H](OC(=O)[C@]34CCC(C)(C)C[C@H]3C3=CCC5[C@@]6(C)CC[C@H](O[C@@H]7O[C@H](C(=O)O)[C@@H](O)[C@H](O[C@@H]8OC[C@@H](O)[C@H](O)[C@H]8O)[C@H]7O[C@@H]7O[C@H](CO)[C@H](O)[C@H](O)[C@H]7O)[C@@](C)(C=O)C6CC[C@@]5(C)[C@]3(C)C[C@H]4O)O[C@H](C)[C@@H]2OC2OC(C)C(OC3OCC(O)C(O)C3O)C(O)C2O)C(O)C(O)C1O (stereo partly drawn) | inactive [at 9.52 µM] | 
17 | C=C1C(OC(C)=O)C(=O)C2C(C)(C)C(O)CCC2(C)C1CC(OC(C)=O)/C(C)=C/COC(C)=O (stereo not drawn) |  | -8.73%
18 | NC(=O)[C@H](Cc1ccccc1)NC(=O)[C@H](CCCN=C(N)N)NC(=O)C12CC3CC(CC(C3)C1)C2 | inactive [at 9.52 µM] | 
19 | C=C1CC23CC1CCC2C12OC(=O)C(C)(C(O)C(O)C1O)C2C3C(=O)O (stereo not drawn) |  | -13.4%
20 | C/C=C/C(=O)OC1/C=C/C(O)C(OC(C)=O)CCC(=O)OC1C (stereo not drawn) |  | -13.5%
21 | CCC(C)C(N)C(=O)NCCN1CCOCC1 (stereo not drawn) | inactive [at 48.8 µM] | 
22 | O=C(/C=C/c1ccc(O)c(O)c1)O[C@H]1[C@@H]2C=CO[C@@H](O[C@@H]3O[C@H](CO)[C@@H](O)[C@H](O)[C@H]3O)[C@@H]2[C@@]2(CO)O[C@@H]12 |  | -17.4%
23 | COc1c(C)c(OCC=C(C)C)cc2c1COC2=O | inactive [at 48.8 µM] | 
24 | C=C1CC[C@H]2[C@@](C)(CCC(OC3OC(CO)C(O)C(O)C3O)[C@@]2(C)CO)C1C(=O)CC1=CCOC1=O (stereo partly drawn) | inactive | 
25 | CC(=O)O[C@@H]1[C@@H](O)[C@H](C)O[C@@H](O[C@H]2[C@@H]3C=CO[C@@H](O[C@@H]4O[C@H](CO)[C@@H](O)[C@H](O)[C@H]4OC(C)=O)[C@@H]3[C@@]3(CO)O[C@@H]23)[C@@H]1OC(=O)/C=C/c1ccc(O)cc1 | inactive [at 15.3 µM] | 
26 | COC(=O)c1[nH]c(=O)c2ccccc2c1-c1ccc[nH]1 | inactive [at 48.8 µM] | 
27 | CC(C/C=C/C(C)(C)O)C1CCC(C)(O)C(O)C1 (stereo not drawn) |  | -8.49% [at 48.8 µM]
28 | COc1ccc(/C=C/C(N)=O)cc1OC |  | -13.1% [at 48.8 µM]
29 | COC(=O)C1(C)CCCC2(C)c3ccc(C(C)C)cc3C(O)C(O)C12 (stereo not drawn) |  | -13.8%
30 | CCCCNc1nc(N)c2[nH]c(=O)n(Cc3ccc(OCCN(C)C)nc3)c2n1 | inactive [at 48.8 µM] | 

biological target: Phospholipid hydroperoxide glutathione peroxidase GPX4 (Homo sapiens) (UniProt P36969); test: Primary qHTS Assay for Inhibitors of Recombinant Selenoprotein Glutathione Peroxidase 4 (GPX4) (AID 1845192); details: recombinant GPX4, GR-coupled NADPH fluorescence, 15 min; series mostly up to 27.8 µM; activity change, negative = inhibition: at the top concentration
Method in brief: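 GR-coupled readout: 100 nM GR, 1 mM GSH, 0.5 mM NADPH; NADPH fluorescence (ex 340/em 450 nm) read at t=0 and after 15 min RT. GPX4 200 nM, preincubated 30 min with compound; substrate 0.5 mM CHP.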

Chain of Phospholipid hydroperoxide glutathione peroxidase GPX4 (Homo sapiens) (P36969 whole entry, looked up): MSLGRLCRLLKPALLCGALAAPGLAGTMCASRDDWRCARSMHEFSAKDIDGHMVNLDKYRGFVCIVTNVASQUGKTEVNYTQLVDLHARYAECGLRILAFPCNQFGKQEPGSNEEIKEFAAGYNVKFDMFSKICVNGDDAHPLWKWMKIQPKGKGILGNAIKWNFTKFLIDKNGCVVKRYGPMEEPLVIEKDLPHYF

Row | Structure (SMILES) | activity change, negative = inhibition | outcome
31 | C[C@@H]1O[C@@H](O[C@H]2[C@@H]3C=CO[C@@H](O[C@@H]4O[C@H](CO)[C@@H](O)[C@H](O)[C@H]4O)[C@@H]3[C@@]3(CO)O[C@@H]23)[C@H](O)[C@H](OC(=O)/C=C/c2ccc(O)cc2)[C@H]1OC(=O)/C=C/c1ccc(O)cc1 | -12.4% [at 15.3 µM] | 
32 | CC1(C)CC[C@]2(C(=O)OC3OC(CO)C(O)C(O)C3O)CC[C@]3(C)C(=CCC4[C@@]5(C)C[C@@H](O)[C@H](OC6OC(C(=O)O)C(O)C(O)C6O)C(C)(C)C5CC[C@]43C)[C@@H]2C1 (stereo partly drawn) | -10.3% [at 15.3 µM] | 
33 | C=C1CCC2C(C)(C)CCC[C@]2(C)[C@H]1CC/C(C)=C/C(=O)O (stereo partly drawn) | -16.5% [at 50 µM] | 
34 | C/C=C(/C)C(=O)OC1CC(C)(C)CC2C3=CCC4C5(C)CCC(OC6OC(C)C(OC7OC(C(=O)O)C(O)C(OC8OC(CO)C(O)C(O)C8OC8OC(CO)C(O)C(O)C8O)C7O)C(O)C6O)C(C)(C)C5CCC4(C)C3(C)C(OC(=O)/C=C/C=C/C=C/CCC)C(OC(C)=O)C12CO (stereo not drawn) | -21.4% [at 9.73 µM] | 
35 | COc1cc(/C=C/C(=O)OC[C@H]2O[C@@H](OC3CC(C)=C(C(=O)O)C(C)(C)C3)[C@H](O)[C@@H](O)[C@@H]2O)cc(OC)c1O (stereo partly drawn) | -6.02% | 
36 | Oc1ccccc1-c1cc(-c2ccccc2F)[nH]n1 | 8.79% [at 50 µM] | 
37 | CSCC1OC(n2cnc3c(=O)[nH]cnc32)C(O)C1O (stereo not drawn) | -5.05% [at 50 µM] | 
38 | C=C1C(O)CC2C(C(=O)O)=COC(O[C@@H]3O[C@H](COC(=O)c4ccc(O)cc4)[C@@H](O)[C@H](O)[C@H]3O)C12 (stereo partly drawn) | 3.99% | 
39 | C[C@@]1(C(=O)O)CCC[C@@]2(C)C3=CC[C@H]4C[C@@]3(CC[C@H]12)CC4(O)CO (stereo partly drawn) | -10.1% | 
40 | CC1CC=C2C1CC1(O)C(=O)CC2(C)C1(C)CO (stereo not drawn) | -18.6% [at 50 µM] | 
41 | COc1c2c(c(C)c3c1C(=O)OC3)OC1(C)CC(O)C34OC(O)(CCC3(C)C1C2)OC4(C)C (stereo not drawn) | -6.47% | 
42 | CC(C)=CC[C@H]1O[C@]2(O)C([C@H]3CCC4[C@@]5(C)CC[C@H](O[C@@H]6O[C@H](CO)[C@H](O)[C@H](O[C@@H]7O[C@H](CO)[C@@H](O)[C@H](O)[C@H]7O)[C@H]6O[C@@H]6O[C@@H](C)[C@H](O)[C@@H](O)[C@H]6O)C(C)(C)C5CC[C@@]4(C)[C@]3(C)[C@H]2O)[C@@]1(C)O (stereo partly drawn) |  | inactive [at 15.3 µM]
43 | O=[N+]([O-])c1cc(Cl)ccc1S(=O)(=O)N1CCN(Cc2ccccc2)CC1 | -5.03% [at 50 µM] | 
44 | C=CC(C)(O)CC/C=C(\C)C1CC=C(C)C(=O)O1 (stereo not drawn) | -9.46% [at 50 µM] | 
45 | CC1=C2CC(C)(C)CC2C(O)C2=C(C1)C(=O)OC2O (stereo not drawn) | 0.916% [at 50 µM] | 
46 | C=C1CC2C(C)(CCC(=O)O)C(C(C)(C)O)CCC2(C)C2(C(=O)OC)C(=O)C(C)(O)C(=O)C12C (stereo not drawn) | -6.72% | 
47 | COc1ccc(/C=C/C(=O)O[C@@H]2[C@@H](O)[C@@H](O)[C@H](O[C@H]3[C@@H]4C=CO[C@@H](O[C@@H]5O[C@H](CO)[C@@H](O)[C@H](O)[C@H]5O)[C@@H]4[C@@]4(CO)O[C@@H]34)O[C@H]2C)cc1 | -8.29% [at 15.3 µM] | 
48 | CC(=O)NC1C(OC2CCC3(C)C(CCC4(C)C3CC=C3C5CC(C)(C)CCC5(C(=O)O)C(O)CC34C)C2(C)C)OC(CO)C(O)C1O (stereo not drawn) | -8.92% [at 15.3 µM] | 
49 | C[C@@H]1CC[C@]2(C(=O)O)CC[C@]3(C)C(=CCC4[C@@]5(C)C[C@@H](O)[C@H](O)[C@@](C)(CO)C5CC[C@]43C)C2[C@H]1C (stereo partly drawn) | -2.39% | 
50 | CC1(C)CC[C@]2(C(=O)O[C@@H]3O[C@H](CO)[C@@H](O)[C@H](O)[C@H]3O)CC[C@]3(C)C(=CCC4[C@@]5(C)CC[C@H](O[C@@H]6O[C@H](C(=O)O)[C@@H](O)[C@H](O)[C@H]6OC6OC(CO)C(O)C(O)C6O)C(C)(C)C5CC[C@]43C)[C@@H]2C1 (stereo partly drawn) | 4.71% [at 15.3 µM] | 
51 | CN(C)C(=O)C(O)C(Cc1ccccc1)NC(=O)c1cc2cc(Cl)ccc2[nH]1 (stereo not drawn) | -10.9% [at 50 µM] | 
52 | CC1=CC2=C(C)C(=O)[C@](C)(O)[C@H](O)C2=CO1 | 1.7% [at 50 µM] | 
53 | Nc1nc(COC(=O)c2ccc([N+](=O)[O-])cc2)nc(Nc2ccccc2)n1 | 4.86% [at 50 µM] | 
54 | CC(C)C(O)(CO)CCO[C@@H]1O[C@H](CO[C@H]2OC[C@](O)(CO)[C@H]2O)[C@@H](O)[C@H](O)[C@H]1O (stereo partly drawn) | 3.89% | 
55 | CC1OC(O[C@@H]2[C@@H](O)[C@H](OC(=O)[C@]34CCC(C)(C)C[C@H]3C3=CCC5[C@@]6(C)CC[C@H](O[C@@H]7O[C@H](C(=O)O)[C@@H](O)[C@H](O[C@@H]8OC[C@@H](O)[C@H](O)[C@H]8O)[C@H]7O[C@@H]7O[C@H](CO)[C@H](O)[C@H](O)[C@H]7O)[C@@](C)(C=O)C6CC[C@@]5(C)[C@]3(C)C[C@H]4O)O[C@H](C)[C@@H]2OC2OC(C)C(OC3OCC(O)C(O)C3O)C(O)C2O)C(O)C(O)C1O (stereo partly drawn) |  | inactive [at 9.73 µM]
56 | C=C1C(OC(C)=O)C(=O)C2C(C)(C)C(O)CCC2(C)C1CC(OC(C)=O)/C(C)=C/COC(C)=O (stereo not drawn) | -14.9% | 
57 | NC(=O)[C@H](Cc1ccccc1)NC(=O)[C@H](CCCN=C(N)N)NC(=O)C12CC3CC(CC(C3)C1)C2 | -0.516% [at 9.73 µM] | 
58 | C=C1CC23CC1CCC2C12OC(=O)C(C)(C(O)C(O)C1O)C2C3C(=O)O (stereo not drawn) | -1.51% | 
